VDR inhibitor: blocks the human vitamin D receptor; AID 504847; Potency, µM, usual class: inhibitors; VDR-SRC2-3 peptide fluorescence polarization, 2 h; P11473; 0.93% of 400,000 active
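Reagent solutions, kept cold and dark, are dispensed first; compounds are then pinned in at 23 nl, plates briefly spun, and incubated 2 h at ambient temperature. Inhibition of VDR–SRC2-3 peptide binding is read by fluorescence polarization.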
GCN5L2 inh: GCN5L2 (KAT2A) acetyltransferase inhibition. Q92830. GCN5L2 HAT assay, ThioGlo1 CoA-SH fluorescence. Potency, µM (series often up to 58.9 µM), usual class: inhibitors. 0.21% of 390,000 active. AID 504327
Target sequence (Q92830 whole entry, looked up): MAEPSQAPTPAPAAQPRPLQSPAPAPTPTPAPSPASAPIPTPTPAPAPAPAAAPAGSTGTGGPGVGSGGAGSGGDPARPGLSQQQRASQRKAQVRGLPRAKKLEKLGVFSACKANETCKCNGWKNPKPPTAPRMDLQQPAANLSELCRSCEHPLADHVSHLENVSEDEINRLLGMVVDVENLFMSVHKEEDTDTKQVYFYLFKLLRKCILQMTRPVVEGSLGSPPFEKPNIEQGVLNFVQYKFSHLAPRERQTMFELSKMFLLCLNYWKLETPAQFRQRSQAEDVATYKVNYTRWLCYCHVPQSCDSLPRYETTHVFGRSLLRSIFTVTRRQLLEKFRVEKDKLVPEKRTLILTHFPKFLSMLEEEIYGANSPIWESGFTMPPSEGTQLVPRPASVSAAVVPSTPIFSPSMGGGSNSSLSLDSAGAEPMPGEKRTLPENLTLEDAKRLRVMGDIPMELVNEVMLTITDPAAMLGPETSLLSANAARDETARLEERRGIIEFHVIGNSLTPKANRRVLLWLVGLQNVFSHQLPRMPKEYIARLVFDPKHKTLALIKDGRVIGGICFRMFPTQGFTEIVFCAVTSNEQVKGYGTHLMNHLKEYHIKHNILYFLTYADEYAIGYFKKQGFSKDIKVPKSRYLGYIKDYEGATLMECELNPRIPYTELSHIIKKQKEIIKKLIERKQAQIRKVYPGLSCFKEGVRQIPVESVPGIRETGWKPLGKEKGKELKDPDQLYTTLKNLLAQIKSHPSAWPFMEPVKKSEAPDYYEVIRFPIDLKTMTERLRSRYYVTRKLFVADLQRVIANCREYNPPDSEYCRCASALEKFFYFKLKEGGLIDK
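Titration-based screen in which CoA formation is detected via maleimide probe ThioGlo1 (50uM) turning fluorescent on thiol reaction; substrates H3(1-25) 75uM and acetyl-CoA 70uM, GCN5L2 20nM, 20 min incubation at room temperature.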
TrxR1 inh: blocks rat thioredoxin reductase 1 | O89049 | recombinant rTrxR1, NADPH fluorescence consumption, selenite substrate | Potency, µM (series often up to 114 µM), actives largely listed as inhibitors | 1% of 390,000 active | AID 588453; also: nearly all actives have a fitted effect of over 65% in size
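Rat TrxR1 (90 nM in the dispensed reagent) was pre-reduced with 400 uM NADPH for 5 min at room temperature, then incubated with compound for 15 min. After 400 uM selenite was added, NADPH fluorescence (Ex 340/Em 450 nm) was followed for 8 min.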
TrxR1 substrate: is turned over as a substrate by rat TrxR1. purified TrxR1 substrate turnover, NADPH consumption readout. Potency, µM (titrated, usually from 114 µM). 0.01% of 390,000 active. AID 588456; also: nearly all actives have a fitted effect of over 50% in size
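Rat TrxR1, dispensed at 90 nM, was prereduced with 400 uM NADPH (final) for 5 min at ~22 deg C, then incubated with compound 15 min before 400 uM selenite. A first-read NADPH fluorescence drop versus no-compound background flagged substrates.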
Numbers stand for hits; . = inactive; ? = inconclusive; / = no result shown; ! = not confirmed by another sample; [ ] = remark or other dose. The list is not random: actives were taken first. Their share in the collection is about 1.8%. Calls follow the shape of the dose curve; as a rule, active = well fitted curve in the direction sought with a large enough effect; inconclusive = small, poorly fitted or top-dose-only effect, or another doubt; inactive = no such curve, though single readings can be large; an effect the other way counts as inactive or inconclusive.

SMILES	VDR inhibitor	GCN5L2 inh	TrxR1 inh	TrxR1 substrate
Cc1ccc(CS(=O)Cc2ccc(C(=O)NC3CCCC(C)C3C)o2)cc1 (configuration not stated)	.	.	44.7µM	.
O=C(CN1C(=O)C(=O)N(Cc2ccco2)C1=O)c1c[nH]c2ccccc12	.	.	14.1µM	.
O=C(c1ccc(Cl)nc1)c1cccs1	?	.	.	.
COc1ccc(Cl)c(Cn2cnc3c(cnn3C(C)(C)C)c2=O)c1	/	/	.	.
Cc1ccc(-c2ccc(NC(=O)C3C4C=CC(C4)C3C(=O)O)cc2)o1 (configuration not stated)	.	.	22µM	.
N#CCCn1c(=O)c(-c2ccccc2)nc2cnc(Oc3cccc(Cl)c3)nc21	.	.	/	/
COC(=O)c1cc(C)nc(Sc2ccccc2N)n1	5.01µM	.	.	.
O=C(O)c1ccc(-n2cccc2/C=C2/NC(=O)N(c3ccccc3)C2=O)cc1	.	?	.	.
CCCC(=O)NC(=S)Nc1ccccc1C(=O)OC	.	.	.	.
Cc1ccc(N=Nc2ccc(N)cc2C)c(S(N)(=O)=O)c1	.	.	.	.
CCCCS(=O)(=O)/C=C\C=C/S(=O)(=O)CCCC	35.5µM	.	3.55µM	.
COc1ccc(-c2cc(C(F)(F)F)nc(SCCC(=O)Nc3cc(C)ccc3O)n2)cc1	.	.	.	.
O=C(/C=C/c1ccc([N+](=O)[O-])cc1)Oc1ccc(/C=N/NC(=O)c2ccncc2)cc1	?	.	35µM	.
Cc1[nH][nH]c(=O)c1C(c1ccc(-c2ccc(Cl)c(Cl)c2)o1)c1c(C)[nH][nH]c1=O	79µM	.	.	.
Cc1ccc(NC(=S)c2ccncc2)c(C)c1	35.5µM	.	20µM	.
O=C(/C=C/Sc1ccc(C(F)(F)F)cn1)c1ccccc1	79µM	.	1.3µM	.
CCOC(=O)C1=C(O)c2ccccc2C(=O)/C1=C\c1ccc(C)cc1	?	.	11µM	.
O=C(Oc1ccc(C(=S)N2CCOCC2)cc1)c1ccc(Br)cc1	.	.	.	.[0.457 µM]
CC1C(=O)C(=O)C=CN1C (configuration not stated)	.	.	/	/
Cc1ccc(-c2ccc(/C=C3/NC(=O)NC3=O)o2)cc1[N+](=O)[O-]	.	.	.	.
Cc1ccc(/C=C/S(=O)(=O)NCC(=O)OCC(=O)Nc2c(F)cccc2F)cc1	.	.	32µM	.
Cc1ccc(CNC(=O)CCS(=O)(=O)c2ccc(Br)s2)o1	.	.	8.9µM	.
O=C(c1ccco1)N1CCC2(CCCN(C(c3ccccc3)c3ccccc3)C2)CC1	35.5µM	.	/	/
CCOc1ccc(C2NC(=O)C(C#N)=C(S)N2c2cccc(C)c2)cc1OC (configuration not stated)	79.4µM	.	.	.
CCOC(=O)C1(Cc2cccc(OC)c2)CCCN(C(=O)c2cc(CC(C)C)[nH]n2)C1 (configuration not stated)	.	.	.	.
SMILES	VDR inhibitor	GCN5L2 inh	TrxR1 inh	TrxR1 substrate
COc1cc2nc(N3CCCCC3)nc(NC3CCN(Cc4ccccc4)CC3)c2cc1OC	/	/	.	.
Cc1ccnc(SCc2cc(=O)c(OC(=O)c3ccc(S(=O)(=O)N(C)C)cc3)co2)n1	.	.	10µM	.
Nc1nc(=S)[nH]c(N)c1N	/	/	.	.
CC1(C)CC(=O)c2sc(NC(=O)CCS(=O)(=O)c3ccccc3)nc2C1	.	.	.	.
Oc1c(C(c2ccc(Cl)cc2)N2CCCC2)cc(Cl)c2cccnc12 (configuration not stated)	.	.	50.1µM	.
CCS(=O)(=O)c1c([N+](=O)[O-])ncn1C	.	.	0.79µM	.
C=C(C(=O)c1ccccc1)C(C)C(=C)C(=O)c1ccccc1	79.4µM	.	.	.
N#Cc1nccnc1S(=O)(=O)c1cccs1	35µM	.	0.32µM	.
COc1ccc(NC(=O)c2cccn2-c2nnc(N3CCCCC3)s2)cc1	.	.	.	.
CCOC(=O)c1sc(N/N=C/c2ccccc2)nc1C	44.7µM	.	.	.
Cc1ccc(/C=C2/CNC/C(=C\c3ccc(C)cc3)C2=O)cc1	2µM	.	/	/
COC(=O)CNC(c1ccccc1)c1cc(Br)ccc1NC(=O)CCN1CCOCC1 (configuration not stated)	?	.	2.2µM	.
Cc1ccc(NC(=O)CCC(=O)NNC(=S)Nc2ccccc2)c(C)c1	.	.	.	.
O=C(Cn1ncc2c3ccccc3n(Cc3ccccc3F)c2c1=O)NCc1ccccc1Cl	.	.	.	.
O=C(C=Cc1ccccc1O)c1ccccc1O	?	/	.[11.4 µM]	.
O=[N+]([O-])c1cc(S(=O)(=O)N2CCCC2)ccc1O	.	.	.	.
CCCc1nc2ccccc2n1CC(O)COc1ccc(C(=O)OC)cc1 (configuration not stated)	.	.	.	.
O=C1CC(c2cccs2)Sc2nc3ccccc3n21 (configuration not stated)	.	?	?	.
O=C1C(c2c(O)[nH]c3ccccc23)=Nc2ccccc21	?	.	.	.
CCOc1ccc(C2C(=O)N(C3CCCCCC3)CC(=O)N2Cc2ccc(C)cc2)cc1OC (configuration not stated)	.	.	.	.
Cc1cc(C)c(NC(=O)CSc2nc3ccccc3c3nc(CCn4cncc4C)nn23)c(C)c1	.	.	.	.
Cc1cc2c(cc1Cl)N(C(=O)Nc1ccnc3ccccc13)CC2	?	.	?	.
COCCCNC(=O)c1c(NC(=O)c2nc(S(C)(=O)=O)ncc2Cl)sc2c1CCCC2	.	.	1.78µM	.
O=C(O)C1Nc2c(C(=O)N3CCOCC3)cccc2C2C=CCC12 (configuration not stated)	?	.	1.6µM	.
CC(C)(C)n1ncc2c(=O)n(Cc3ccccc3-c3ccccc3)cnc21	/	/	.	.
COc1cc(C(=O)Nc2ccc3[nH]c(=O)sc3c2)cc(OC)c1OC	.	.	.	.
COc1ccc(/C=C/c2nccc3ccccc23)cc1OC	/	/	.	.
Nc1ccccc1SCc1ccccc1Cl	.	.	.	.

High-throughput results from PubChem.
